From PubChem BioAssay (NCI) come the findings set out here.

Where “and” joins values, the source holds several entries; their conditions need not be identical. Equal entries are not always repeated. This is part of a sample that, as a whole, favours compounds with a hit. Of some 79,000 tested, about 15% had one in any assay. Where a structure was tested more than once in an assay, its records may differ in their call. Calls of active or inactive are those of the source. Cut-off read from the data, not from the text of the source: active = growth inhibition above about 70%; inactive = the rest.

The nature of test [1]: NCI Yeast Anticancer Drug Screen. Data for the rad50 strain (AID 155).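 Note: 0% = growth of vehicle-only cultures of the same strain.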 Conditions: S. cerevisiae rad50 strain growth inhibition, stronger effect = higher value. An outline of the steps: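 Vehicle-treated cultures provide the reference for the growth inhibition reported for compound-exposed, repair-deficient yeast.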
Test [2] can be described thus: NCI Yeast Anticancer Drug Screen. Data for the mec2-1 strain (AID 157). Particulars: S. cerevisiae mec2-1 strain, stronger effect = higher value. In short, it runs like this: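 Vehicle-treated cultures served as reference for growth inhibition of compound-exposed mec2-1 yeast.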
A short description of test [3]: NCI Yeast Anticancer Drug Screen. Data for the sgs1 mgt1 strain (AID 161).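 Note: 0% = growth of cultures given vehicle only.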 Conditions: S. cerevisiae sgs1 mgt1 strain, stronger effect = higher value. In short, it runs like this: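 Read-out: growth inhibition vs vehicle controls. Cells: mutant yeast strain deficient in DNA damage repair.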
Test [4] can be described thus: NCI Yeast Anticancer Drug Screen. Data for the cln2 rad14 strain (AID 165).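 Note: 0% = growth equal to vehicle treated cultures.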 Particulars: S. cerevisiae cln2 rad14 strain, stronger effect = higher value. An outline of the steps: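 Each compound was tested on cln2 rad14 yeast. Inhibition of growth was calculated against vehicle-exposed controls.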
Test [5] is described as follows: NCI Yeast Anticancer Drug Screen. Data for the bub3 strain (AID 167). Conditions: S. cerevisiae bub3 mutant strain, stronger effect = higher value. In short, it runs like this:
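Mutant yeast screening strain plus compound; vehicle-treated cultures serve as the 0% inhibition reference.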

The nature of test [6]: NCI Yeast Anticancer Drug Screen. Data for the mlh1 rad18 strain (AID 175). Conditions: S. cerevisiae mlh1 rad18 strain growth inhibition, stronger effect = higher value. In short, it runs like this: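 Vehicle-treated cultures served as the reference for growth inhibition in a yeast strain carrying DNA damage repair alterations exposed to each compound.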
[7] abbreviates: at 5.0 µM (retest, dose inferred, filed as 0.5).
[8] abbreviates: at 50.0 µM (retest, dose inferred, filed as 5.0).

Take `CCOC(CN=c1nc(N(C)C)ss1)OCC`: the growth inhibition in test [1] (setting [7]) was 1% (inactive); in test [1] (setting [8]), -20% (inactive); in test [1] (at 50.0 µM), 2.75% (inactive); in test [2] (setting [7]), -9% (inactive); in test [2] (setting [8]), -12% (inactive); in test [2] (at 50.0 µM), -8% (inactive). Moreover, the growth inhibition was 11% (inactive) in test [3] (setting [7]); -19% (inactive) in test [3] (setting [8]); -3.95% (inactive) in test [3] (at 50.0 µM); -22% (inactive) in test [4] (setting [7]); -24% (inactive) in test [4] (setting [8]); 7.85% (inactive) in test [4] (at 50.0 µM). Also, the growth inhibition is -1% (inactive) in test [5] (setting [7]); -9% (inactive) in test [5] (setting [8]); 43.4% (inactive) in test [5] (at 50.0 µM); -5% (inactive) in test [6] (setting [7]); -7% (inactive) in test [6] (setting [8]); -15.3% (inactive) in test [6] (at 50.0 µM).
Consider `CC(C)(c1ccc(O)cc1)c1ccc(O)cc1`, for which the growth inhibition was 5% (inactive) in test [1] (setting [7]); 59% (inactive) and 83% (active) in test [1] (setting [8]); 69.5% (inactive) and 77.6% (active) in test [1] (at 50.0 µM); 10% (inactive) and 3% (inactive) in test [2] (setting [7]); 34% (inactive) and 51% (inactive) in test [2] (setting [8]); 58.6% (inactive) and 81.8% (active) in test [2] (at 50.0 µM). The growth inhibition was -3% (inactive) and 4% (inactive) in test [3] (setting [7]); 75% (active) and 51% (inactive) in test [3] (setting [8]); 78.1% (active) and 64.6% (inactive) in test [3] (at 50.0 µM); 9% (inactive) and 16% (inactive) in test [4] (setting [7]); 39% (inactive) and 78% (active) in test [4] (setting [8]); 50.4% (inactive) and 71.2% (active) in test [4] (at 50.0 µM). In addition, the growth inhibition in test [5] (setting [7]) is 30% (inactive) and 5% (inactive); in test [5] (setting [8]) it was 45% (inactive) and 64% (inactive); in test [5] (at 50.0 µM) it was 59.7% (inactive) and 81.1% (active); in test [6] (setting [7]) it was 6% (inactive) and 4% (inactive); in test [6] (setting [8]) it was 64% (inactive) and 68% (inactive); in test [6] (at 50.0 µM), 76.6% (active) and 87.7% (active).
Consider `CN(C)/C=C1\CCc2ccc([N+](=O)[O-])cc2C1=O`, for which the growth inhibition is 19% (inactive) in test [1] (setting [7]); 21% (inactive) in test [1] (setting [8]); 6.9% (inactive) in test [1] (at 50.0 µM); 17% (inactive) in test [2] (setting [7]); 25% (inactive) in test [2] (setting [8]); 0.45% (inactive) in test [2] (at 50.0 µM). Moreover, the growth inhibition in test [3] (setting [7]) was 24% (inactive); in test [3] (setting [8]), 29% (inactive); in test [3] (at 50.0 µM), 16.4% (inactive); in test [4] (setting [7]), 31% (inactive); in test [4] (setting [8]) it was 17% (inactive); in test [4] (at 50.0 µM), 12.1% (inactive). Further, the growth inhibition in test [5] (setting [7]) is 26% (inactive); in test [5] (setting [8]) it was 19% (inactive); in test [5] (at 50.0 µM), 21.4% (inactive); in test [6] (setting [7]), 29% (inactive); in test [6] (setting [8]), 35% (inactive); in test [6] (at 50.0 µM), -28.4% (inactive).
For `CC(=O)OC1OC(CI)C(OC(C)=O)C(OC(C)=O)C1OC(C)=O` (stereo not drawn), the growth inhibition is 1% (inactive) in test [1] (setting [7]); 38% (inactive) in test [1] (setting [8]); 16.1% (inactive) and 5.95% (inactive) in test [1] (at 50.0 µM); -1% (inactive) in test [2] (setting [7]); 21% (inactive) in test [2] (setting [8]); 17% (inactive) and 12.6% (inactive) in test [2] (at 50.0 µM). In addition, the growth inhibition in test [3] (setting [7]) was -3% (inactive); in test [3] (setting [8]), 19% (inactive); in test [3] (at 50.0 µM) it was 4.55% (inactive) and -11.6% (inactive); in test [4] (setting [7]), 2% (inactive); in test [4] (setting [8]), 49% (inactive); in test [4] (at 50.0 µM), 17.1% (inactive) and 5.75% (inactive). Further, the growth inhibition in test [5] (setting [7]) was -5% (inactive); in test [5] (setting [8]) it was 69% (inactive); in test [5] (at 50.0 µM) it was 19.8% (inactive) and 94% (active); in test [6] (setting [7]), -1% (inactive); in test [6] (setting [8]) it was 25% (inactive); in test [6] (at 50.0 µM), 24.4% (inactive) and 9.3% (inactive).
For the compound `CC(=O)OCC(=O)[C@H]1CC[C@H]2[C@@H]3CC=C4C[C@@H](O)CC[C@]4(C)[C@H]3CC[C@]12C`, the growth inhibition is 54% (inactive) in test [1] (setting [7]); 91% (active) in test [1] (setting [8]); 89.8% (active) in test [1] (at 50.0 µM); 33% (inactive) in test [2] (setting [7]); 91% (active) in test [2] (setting [8]); -5.65% (inactive) in test [2] (at 50.0 µM). For the same compound, the growth inhibition is 60% (inactive) in test [3] (setting [7]); 94% (active) in test [3] (setting [8]); 48.5% (inactive) in test [3] (at 50.0 µM); 18% (inactive) in test [4] (setting [7]); 95% (active) in test [4] (setting [8]); 55.8% (inactive) in test [4] (at 50.0 µM). In addition, the growth inhibition in test [5] (setting [7]) is 23% (inactive); in test [5] (setting [8]), 91% (active); in test [5] (at 50.0 µM), -17.4% (inactive); in test [6] (setting [7]), 65% (inactive); in test [6] (setting [8]), 95% (active); in test [6] (at 50.0 µM), 81.1% (active).
As to `CCCC1CCC(=C2C(=O)CCC2=O)O1` (stereo not drawn), the growth inhibition in test [1] (setting [7]) was 6% (inactive); in test [1] (setting [8]) it was 21% (inactive); in test [1] (at 50.0 µM), -4.75% (inactive) and 90.7% (active); in test [2] (setting [7]), 2% (inactive); in test [2] (setting [8]), 19% (inactive); in test [2] (at 50.0 µM), -8.75% (inactive) and 92.2% (active). Further, the growth inhibition was 9% (inactive) in test [3] (setting [7]); 26% (inactive) in test [3] (setting [8]); -5.55% (inactive) and 92.7% (active) in test [3] (at 50.0 µM); -2% (inactive) in test [4] (setting [7]); 8% (inactive) in test [4] (setting [8]); 0.65% (inactive) and 91.2% (active) in test [4] (at 50.0 µM). Moreover, the growth inhibition in test [5] (setting [7]) is 8% (inactive); in test [5] (setting [8]) it was 9% (inactive); in test [5] (at 50.0 µM) it was 2.55% (inactive) and 91% (active); in test [6] (setting [7]), 15% (inactive); in test [6] (setting [8]), 35% (inactive); in test [6] (at 50.0 µM), -13.1% (inactive) and 90.8% (active).
